Laboratory results taken from PubChem BioAssay AID1159580 (chemical genetic matrix, 2015).
Screen size: about 5,500 compounds; about 2,000 (36%) were called active. Another 18% or so got no clear call; they are omitted. No stated cut-off is given here; in the data, active means normalized growth mostly below about 0.91 (no sharp cut-off); inconclusive means no clear call, values can overlap the other calls; inactive means mostly above about 0.92. The list shows a part of the results.

Experiment: chemical genetic growth profiling, strain panel (AID 1159580);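 further: tested at 20 µM; growth read once vehicle control cultures reached saturation at 30 °C; 1 = growth at the plate median or of vehicle wells; lower values mean less growth of the strain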
Details: S. cerevisiae deletion strains, growth OD

Measured: normalized growth

CCOC(=O)C1=C(N)Oc2ccc(Br)cc2C1C(C#N)C(=O)OCC (stereo not drawn)
active: locus YDL101C, strain DUN1, hits give low values 0.884 | locus YEL061C, strain CIN8, hits give low values 0.648 | locus YHR030C, strain SLT2, hits give low values 0.293 | locus YJR075W, strain HOC1, hits give low values 0.88 | locus YLR039C, strain RIC1, hits give low values 0.386 | locus YLR085C, strain ARP6, hits give low values 0.379 | locus YLR262C, strain YPT6, hits give low values 0.46 | locus YML094W, strain GIM5, hits give low values 0.669 | locus YMR307W, strain GAS1, hits give low values 0.667 | locus YNL298W, strain CLA4 (second series), hits give low values 0.61 | locus YNR030W, strain Alg12, hits give low values 0.528 | locus YPL241C, strain CIN2, hits give low values 0.472 | locus YPR135W, strain CTF4, hits give low values 0.424
inactive: locus YAL013W, strain DEP1, hits give low values 0.934 | locus YBR229C, strain ROT2, hits give low values 0.938 | locus YCL061C, strain MRC1, hits give low values 0.916 | locus YDR150W, strain NUM1, hits give low values 0.957 | locus YGR078C, strain PAC10, hits give low values 0.938 | locus YGR229C, strain SMI1, hits give low values 0.963 | locus YHR087W, strain rtc3, hits give low values 0.979 | locus YJL187C, strain SWE1, hits give low values 0.959 | locus YJR043C, strain POL32, hits give low values 0.983 | locus YLR058C, strain SHM2 (second series), hits give low values 0.986 | locus YMR219W, strain ESC1, hits give low values 0.979 | locus YMR263W, strain SAP30, hits give low values 0.964 | locus YNL153C, strain GIM3, hits give low values 0.982 | locus YNL322C, strain KRE1, hits give low values 0.992 | locus YPL055C, strain LGE1, hits give low values 0.98
